High-throughput results deposited in PubChem by National Center for Advancing Translational Sciences (NCATS).
Many of the other results were omitted from the sample, so hits are more common in it than they were.
TSG101-PTAP inh = inhibitors of HIV-1 PTAP binding to human TSG101, validation; AID 1347069; Potency, µM (titrated, usually from 115 µM), most hits filed as inhibitors; Q99816; 44,000 tested, under 10 active; Fluorescence polarization, FITC-PTAP peptide/Tsg101, 20 min; also: potency is read from the fitted curve at half-maximal effect; 0% is about no effect
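Fluorescence polarization binding of Tsg101 binding domain (10 uM final) to FITC-labeled PTAP-motif peptide (50 nM final) in HEPES pH 7.5/NaCl/Tween 20/EDTA/TCEP buffer; 20 min at r.t. Actives by curve class, <25 µM, efficacy <60% inhibition.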
B2AR arrestin ag = beta-arrestin recruitment by human beta2-adrenergic receptor ligands; HTLA Tango cells, beta-arrestin recruitment, luciferase luminescence, 18 h; Potency, µM (highest dose often 46.1 µM), usual class: activators; 44,000 tested, under 10 active;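 also: potency is read from the fitted curve at half-maximal effect; 0% = DMSO and full agonism = EC100 isoproterenol or metaproterenol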
Target sequence (P07550 whole entry, looked up): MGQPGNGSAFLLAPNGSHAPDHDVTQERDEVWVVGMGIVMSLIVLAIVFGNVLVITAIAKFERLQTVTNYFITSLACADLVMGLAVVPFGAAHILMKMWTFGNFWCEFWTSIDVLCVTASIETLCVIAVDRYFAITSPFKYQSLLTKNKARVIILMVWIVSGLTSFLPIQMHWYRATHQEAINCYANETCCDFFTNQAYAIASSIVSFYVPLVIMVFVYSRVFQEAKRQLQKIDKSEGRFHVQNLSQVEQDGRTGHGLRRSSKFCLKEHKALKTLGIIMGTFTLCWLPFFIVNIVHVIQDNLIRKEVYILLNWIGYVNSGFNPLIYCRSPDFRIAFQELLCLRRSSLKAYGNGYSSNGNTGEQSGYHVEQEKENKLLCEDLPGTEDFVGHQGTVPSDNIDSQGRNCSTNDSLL
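Receptor–beta-arrestin recruitment read by tTA-responsive luciferase: compound titrations (up to 46 µM) incubated 18 h with Tango cells, then luminescent substrate 15 min at room temperature. Concentration-response fits classified by r2, efficacy and activity.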
GALC G270D act = galactocerebrosidase G270D activity enhancement, cell-based; 145M-Twi-hGALC-G270D cells (Twitcher mouse brain line with human GALC G270D), HMU-beta-Gal fluorescence, 48 h; Potency, µM (doses to about 57.5 µM), usual class: activators; actives 0.1% (n = 45,000); AID 1159614; also: potency is read from the fitted curve at half-maximal effect; 0% is about no effect; nearly all actives have a fitted effect of over 65% in size
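Live 145M-Twi cells (Twitcher mouse brain-derived, GALC-null) stably expressing human GALC-G270D, with a wild-type GALC line, were compound-treated. Residual GALC activity was then read as fluorescence from 0.1 mM final HMU-β-gal at pH 5.2; higher signal means activation.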
FH mod = Identification of activators of human fumarate hydratase by quantitative high-throughput screening | Fumarate hydratase, mitochondrial (Homo sapiens), P07954 | Potency, µM (highest dose often 79.9 µM), without a hit: at the highest dose activity change, negative = inhibition, most hits filed as inhibitors | actives 0.22% (n = 54,000) | FH coupled MDH/diaphorase resazurin fluorescence, 15 min; also: potency is read from the fitted curve at half-maximal effect; % is scaled to controls: 0 for no effect and ±100 for the full control effect; the screen sought activators but most active calls are inhibition curves; nearly all actives have a fitted effect of over 45% in size
NTMT1 inh = inhibitors of human N-terminal methyltransferase NTMT1. AID 1645870. Q9BV86. Potency, µM (doses to about 114 µM), without a hit: top-dose activity change, negative = inhibition, hits mostly inhibitors. actives 2.5% (n = 59,000). NTMT1 MTase-Glo SAH luminescence, purified enzyme;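 also: potency is read from the fitted curve at half-maximal effect; plate controls were DMSO vehicle for no effect and no enzyme for full effect; nearly all actives have a fitted effect of over 65% in size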
Target sequence (Q9BV86 whole entry, looked up): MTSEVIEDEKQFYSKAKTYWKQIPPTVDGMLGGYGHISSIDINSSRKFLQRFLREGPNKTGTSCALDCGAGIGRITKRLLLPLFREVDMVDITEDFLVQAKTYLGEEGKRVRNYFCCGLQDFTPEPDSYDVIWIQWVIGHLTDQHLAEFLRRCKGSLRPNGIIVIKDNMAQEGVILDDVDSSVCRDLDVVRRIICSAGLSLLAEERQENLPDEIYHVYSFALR
GALK inh = GALK (human) enzyme inhibition | Potency, µM (top dose mostly 57.5 µM), for inactives: top-dose activity, negative = inhibition, usual class: inhibitors | 44,000 tested, under 10 active | P51570 | recombinant GALK, Kinase-Glo ATP luminescence, 1 h;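 also: plate controls were full GALK reaction for no effect and reaction lacking GALK for full effect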
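5 nM GALK; 35 uM ATP; 100 uM D-galactose; 20 mM HEPES pH 8.0, 5 mM MgCl2, 60 mM NaCl, 1 mM DTT, 0.01% BSA; 1 h RT; Kinase-Glo Plus luminescence.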
* marks the source's active call; other numbers are inactive results; i = inactive; ? = inconclusive; . = no result given; ! = not confirmed by another sample; [ ] = remark or other dose. Calls follow the shape of the dose curve; as a rule, active = well fitted curve in the direction sought with a large enough effect; inconclusive = small, poorly fitted or top-dose-only effect, or another doubt; inactive = no such curve, though single readings can be large; an effect the other way counts as inactive or inconclusive.

SMILES | TSG101-PTAP inh | B2AR arrestin ag | GALC G270D act | FH mod | NTMT1 inh | GALK inh
COc1ccc(OC)c(CNC(=O)c2ccc3c(c2)c(C)c(C)n3C)c1 | i | i | i | -12.6% | 89.1µM* | -3.1%
Nc1nc(-n2cc(C(=O)O)c(=O)c3cc(F)c(N4CC(O)C4)c(Cl)c32)c(F)cc1F | . | . | . | 6.7%[53.3 µM] | 0.6%[29.8 µM] | .
C[C@](N)(Cc1ccc(O)c(O)c1)C(=O)O | . | . | i | ? | 35.5µM* | .
CC1(C(=O)O)CCC2(C)CCC3(C)C(=CC(=O)C4C5(C)CCC(OC6OC(C(=O)O)C(O)C(O)C6OC6OC(C(=O)O)C(O)C(O)C6O)C(C)(C)C5CCC43C)C2C1 (stereo unspecified) | . | . | . | . | 6.7% | .
CN(CCCN1c2ccccc2CCc2ccccc21)CC(=O)c1ccc(Cl)cc1 | . | . | i | -11.1%[53.3 µM] | 31.6µM* | .
O=C(NCc1cccc(F)c1)c1ccc(NC(=O)c2nsc3ccccc23)cc1 | i | i | i | -6.5% | 44.7µM* | 0.8%
CSc1ncc(C(=O)N2CCN(c3cccc(C(F)(F)F)c3)CC2)c(C)n1 | i | i | i | -3.1% | 17.8% | -0.2%
COc1cc(OC)cc(-c2ccc3c(-c4ccc(F)cc4)[nH]nc3n2)c1 | . | . | . | 7.0% | 11.0%[57.5 µM] | .
COc1cc(Cl)c(C)cc1NC(=O)CSc1ncc(S(=O)(=O)c2ccc(C(C)(C)C)cc2)c(=O)[nH]1 | i | i | i | ? | 17.8µM* | -5.5%
O=C1NC(=O)C(c2ccccc2[N+](=O)[O-])=C1Nc1ccc(O)c(Cl)c1 | . | . | . | 25.1µM*! | 44.7µM*! | .
Cc1csc(NC(=O)c2sc3nc4c(c(C(F)(F)F)c3c2N)CCC4)n1 | . | . | . | -0.4% | 27.1µM*! | .
COC(=O)Nc1nc2ccc(S(=O)c3ccccc3)cc2[nH]1 (stereo unspecified) | . | . | i | -6.6%[53.3 µM] | 4.8%[57.5 µM] | .
NS(=O)(=O)c1ccc(Cc2c(-c3cccc(-c4ccccc4)c3)nn(-c3nc(C(=O)O)cs3)c2C2CC2)cc1 | . | . | . | . | 25.1µM* | .
CCn1c(CNC(=O)C23CC4CC(CC(C4)C2)C3)nnc1SCC(=O)Nc1ccc(C)cc1 | i | i | i | -22.0% | 9.8% | 8.9%
COc1cc2ncnc(Nc3ccc(NC(=O)c4ccccc4)cc3)c2cc1OC | . | . | . | -8.6% | 15.6% | .
CCCCNc1nc(C)nc2c1nc(-c1ccccc1)n2CCCN(CC)CC | . | . | . | . | -14.4% | .
CCCCCCCCCCCCCCCCCCNC(=O)OC1CCN(C(=O)OC[C@H](COC(=O)N(Cc2cccc[n+]2CC)C(=O)c2ccccc2OC)OC)CC1 | . | . | i | -9.8%[53.3 µM] | 50.1µM* | .
Nc1cc(-c2ccncc2)c[nH]c1=O | . | . | i | ? | ? | .
CC(=O)N1CCc2nc3sc(C(=O)c4ccc(F)cc4)c(N)c3c(C(F)(F)F)c2C1 | ? | i | i | ? | -5.7% | 4.7%
COc1cc(O)c(C(CC(=O)N2CCCCC2)c2ccc(C)cc2)c(OC)c1 (stereo unspecified) | . | . | . | . | 16.4% | .
CCC(C(=O)Nc1c(C)cc(C)cc1C)n1c(=O)c(-c2ccccc2NC(C)=O)nc2ccccc21 (stereo unspecified) | i | i | i | -7.9% | 89.1µM* | 1.4%
COc1ccc(C(=O)NCCc2csc(-c3ccc(Cl)cc3)n2)c(OC)c1 | i | i | i | 35.5µM* | ? | -0.5%
Nc1ccc2nc(-c3ccc(O)cc3)sc2c1 | i | i | i | -17.3% | 31.6µM* | 3.0%
Cc1ccc(CCNC(=O)c2ccc3[nH]c(C)c(C)c3c2)cc1 | i | i | i | 35.5µM* | ? | -0.2%
O=C(CCl)Nc1cccc(NC2=NS(=O)(=O)c3ccccc32)c1 | . | . | . | 3.3% | 3.7%[57.5 µM] | .
SMILES | TSG101-PTAP inh | B2AR arrestin ag | GALC G270D act | FH mod | NTMT1 inh | GALK inh
Cc1ccccc1CN1C(=O)C(O)(CC(=O)c2cccc(Br)c2)c2ccccc21 (stereo unspecified) | i | i | i | 31.6µM* | -0.2% | 1.0%
C[C@@H]1N[C@H]2N(C1=O)c1ccccc1[C@@]2(O)C[C@@H]1C(=O)N[C@@H](C)c2nc3ccccc3c(=O)n21 | . | . | . | 7.5%[53.3 µM] | 1.2%[29.8 µM] | .
Cc1ccc(-c2cc(C(=O)Nc3ccc(-c4noc(=O)[nH]4)cc3)c3ccccc3n2)cc1C | . | . | . | . | 44.7µM* | .
Clc1cccc(N2CCN(c3ncnc4c3nc3n4CCCC3)CC2)c1 | i | i | i | -25.1% | 50.1µM* | 7.8%
NS(=O)(=O)OC[C@@H]1C[C@@H](n2ccc3c(N[C@H]4CCc5ccccc54)ncnc32)C[C@@H]1O | . | . | . | 0.7% | 39.8µM*! | .
COc1cccc(CNc2ccc(S(=O)(=O)Nc3ccc(C)nc3)cc2)c1O | . | . | . | . | 5.7% | .
CCOC(=O)c1cccc(NS(=O)(=O)c2ccc(NC(=O)Cc3ccc(Cl)c(Cl)c3)cc2)c1 | . | . | . | . | -2.6% | .
C/C(=C\C(=O)Nc1ccccc1C(=O)O)c1ccc2ccccc2c1 | . | . | . | -7.0% | 28.2µM* | .
COc1cc(O)c(C(CC(=O)N2CCOCC2)c2ccc(C)cc2)c(OC)c1 (stereo unspecified) | . | . | . | . | 8.3% | .
CC(Cc1ccc(O)c(O)c1)(NN)C(=O)O (stereo unspecified) | . | . | . | -12.5%[53.3 µM] | 13.6µM*! | .
COC(=O)c1cc(Cl)ccc1NC(=O)CSc1ncc(S(=O)(=O)c2ccc(Br)cc2)c(=O)[nH]1 | i | i | i | ? | 79.4µM* | -11.0%
C=C1CC2C(C)(CCC(=O)O)C(C(C)(C)O)CCC2(C)C2(C(=O)OC)C(=O)C(C)(O)C(=O)C12C (stereo unspecified) | . | . | . | 5.8%[53.3 µM] | 9.5%[29.8 µM] | .
COc1ccccc1N1CCN(C(=O)Cn2c(=O)n3nc(-c4ccc(C)cc4)nc3c3ccccc32)CC1 | i | i | i | -8.8% | -3.2% | -6.9%
CC1(C)CC2C3=CCC4[C@@]5(C)CC[C@H](OC6OCC(O)C(OC7OC(CO)C(O)C(O)C7O)C6O)C(C)(C)C5CC[C@@]4(C)[C@]3(C)C[C@H](O)[C@@]2(CO)[C@H](OC(=O)c2ccccc2)C1 (stereo partly specified) | . | . | . | 0.0%[20.6 µM] | -1.1%[12.6 µM] | .
CC1=C(c2ccc(NC(=O)c3c(F)cccc3F)cc2)CN(c2nccs2)CC1 | . | . | . | -15.6% | 8.1%[57.5 µM] | .
Cc1ccc(C)c(-c2[nH]c3c(c2-c2c(-n4cccc4)n(C)c(=O)[nH]c2=O)c(=O)[nH]c(=O)n3C)c1 | i | i | i | -13.4% | 89.1µM* | -0.3%
COC(=O)c1ccc(O)c2ncc(N(C)C)cc12 | . | . | . | . | 7.5% | .
